According to PubChem BioAssay:
Records with an inconclusive call do not appear. Calls of active or inactive are those of the source. Rule as the data show it, unless noted: active = response above about 15%; inactive = the rest.

Legend:
[1] = rapamycin-like changes in RPL19A-GFP expression – cell-based, S. cerevisiae, multiplex flow cytometry, primary screen (AID 1862; in the data active = percent of DMSO control GFP below about 86%;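 also: lower values mimic rapamycin by blocking the RPL19A rise seen in DMSO cells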); conditions: S. cerevisiae RPL19A-GFP strain, flow cytometry fluorescence, 3 h; at 10 µM; stronger effect = lower value
[2] = TOR pathway GLN3 branch reporter MEP2-GFP changes – S. cerevisiae, multiplex flow cytometry, primary screen (AID 1867;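 active = GFP response, as percent of the DMSO control, above the screen-wide mean plus 3 SD, about 139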;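 also: median GFP channel fluorescence of barcode-gated MEP2-GFP cells measured by flow cytometry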); conditions: S. cerevisiae MEP2-GFP strain, 3 h, at 10 µM, stronger effect = higher value, 100% means same as DMSO wells
[3] = TOR pathway RTG branch CIT2 reporter changes – S. cerevisiae, GFP fusion, multiplex flow cytometry, primary screen (AID 1870;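 active = percent response above a set limit, the screen-wide mean plus 3 SD, cut at about 130% in these data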;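 also: barcoded CIT2-GFP strain pooled with four other GFP strains with rapamycin as positive control; median GFP fluorescence per well over plate mean of DMSO wells so 100% = DMSO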); conditions: S. cerevisiae CIT2-GFP expression, 3 h, at 10 µM, stronger effect = higher value
[4] = TOR pathway LAP4-GFP level changes – S. cerevisiae, multiplex flow cytometry, primary screen (AID 1873;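 active = GFP signal, as percent of the solvent control, above the screen mean plus 3 SD, about 149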); conditions: S. cerevisiae LAP4-GFP expression, 3 h, at 10 µM, stronger effect = higher value
[5] = yeast AGP1-GFP level changes, GLN3 branch – cell-based, multiplex flow cytometry, S. cerevisiae, primary screen (AID 1887;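 active = GFP signal above the screen-wide mean plus 3 SD, that is over about 124.5% of the solvent control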;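 also: AGP1-GFP fusion strain of S. cerevisiae within a five-strain barcoded multiplex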); conditions: 3 h, at 10 µM, stronger effect = higher value
[6] = reduced mouse 2C T cell binding to pMHC/ICAM-1 vesicles – MLPCN validation set, flow cytometry, LFA-1/ICAM-1 modulator project, pilot screen (AID 2523;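 active = response below a set limit, under 55% cells CD8-positive and vesicle-bound, and CD8 cells' 90th-percentile brightness under 279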;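 as to vesicle binding response: mean PE anti-B7-1 fluorescence of CD8+ cells relative to row control; 100% = QL9-loaded vesicles with DMSO vehicle in the same plate row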); conditions: 2C mouse CD8+ T cells, at 7 µM, stronger effect = lower value; double positive events: measured here: CD8+/vesicle+ event percentage
[7] = calorie-restriction mimetic ROS inhibitors, yeast – validation compound set, pilot screen (AID 2706;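 active = superoxide response below 65% of plate, a cut near 3 SD across the whole screen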;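 also: yeast exposed to compound for one week at 30 degrees C before staining; 100% = mean of all compound wells on the same plate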); conditions: S. cerevisiae aging, superoxide DHE fluorescence; at 10 µM; stronger effect = lower value
[8] = target: Beta-adrenergic receptor kinase 1 (Homo sapiens) (UniProt P25098); assay: GRK2 binders displacing RNA aptamer, biochemical, validation, human GRK2, bead flow cytometry (AID 488806;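 active = aptamer binding inhibition above 30%, about 3 SD of noise from non-fluorescent compounds; inactive = inhibition at or below 30%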); conditions: bead-bound GRK2, FAM-aptamer displacement, at 10 µM, stronger effect = higher value
[9] = target: Beta-2 adrenergic receptor (Homo sapiens) (UniProt P07550); assay: agonist-induced loss of surface beta2AR – cell-based, FAP fluorogen, flow cytometry, validation set, pilot screen (AID 504459;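 active = percent response above 42, roughly 3 SD of non-fluorescent test compounds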;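 also: agonist-driven loss of surface beta2AR via internalization measured by FAP dye flow cytometry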); conditions: Am2.2-beta2AR cells, at 10 µM, stronger effect = higher value
[10] = target: AP-2 complex subunit beta (Homo sapiens) (UniProt P63010); assay: beta-arrestin/AP2 interaction blockers – biochemical, validation set, GST-AP2 beads, flow cytometry, pilot screen (AID 504541;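 active = inhibition above 54%, about 3 SD of non-fluorescent compounds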;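 also: AP2 carries R879A mutation and is captured from E. coli lysate; bead-bound FITC arrestin peptide fluorescence measuring arrestin peptide binding to AP2; 0% = DMSO wells and 100% = excess unlabeled arrestin peptide control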); conditions: FITC arrestin peptide, at 10 µM, stronger effect = higher value, AP2 beta2 appendage fragment, R879A mutant
[11] = cytosolic pH regulators acting via V-ATPase – S. cerevisiae, pHLuorin, HTS validation (AID 504600); conditions: V-ATPase proton transport, at 10 µM, stronger effect = higher value;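 also: plate controls were DMSO for no effect and reference compound for full effect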
[12] = tested on: anti-desmoglein-3 scFv antibody binding to human DSG3; assay: blockers of pathogenic pemphigus antibody–desmoglein-3 binding – biochemical, validation compound set, bead-based, flow cytometry, pilot screen (AID 588368;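 active = binding below the plate cutoff, the plate median minus 3 SD, with a reading above zero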;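 also: signal is the median channel fluorescence of bead-bound GFP antibody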); conditions: Protein G beads, DSG3-Fc, scFv-GFP binding, at 10 µM, stronger effect = lower value
[13] = Nile Red efflux blockade in pump-expressing yeast – validation compound set, multiplex, phenotypic, pilot screen (AID 588506;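 active = efflux inhibition above 0.42, the validation set average plus 4 SD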;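 also: Nile Red retained in cells so higher fluorescence means more efflux inhibition; 0 = negative control wells and 1 = enniatin B 25 µM full block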); conditions: S. cerevisiae pump-expressing triplex, Nile Red efflux flow cytometry; at 10 µM; stronger effect = higher value; the pumps come from Candida albicans
[14] = target: ATP-binding cassette sub-family B member 6 (Homo sapiens) (UniProt Q9NP58); assay: blockers of ABCB6-driven porphyrin uptake – K562-ABCB6 cells, flow cytometry, validation set, pilot screen (AID 588550;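 active = inhibition above the screen-wide mean plus 3 SD, about 51%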;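 also: 0% = DMSO wells and 100% = benzethonium chloride 70 µM positive control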); conditions: K562-ABCB6 porphyrin accumulation, 1 h, at 10 µM, stronger effect = higher value
[15] = AML differentiation inducers, ER-HoxA9 marrow cells – cell-based, GFP/MAC1 double positive, flow cytometry, validation set, primary screen (AID 588685;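 active = differentiation response of at least 50%, scaled between solvent and reference control, from cells with both markers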;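 also: compound exposure lasts four days before antibody staining and flow analysis; 0% = DMSO wells and 100% = 5 µM fulvestrant positive control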); conditions: stronger effect = higher value, normalized: vehicle 0, fulvestrant 100
[16] = target: Integrin beta-1 (Homo sapiens) + Integrin alpha-4 (Homo sapiens) (UniProt P13612+P05556); assay: alpha4beta1 integrin LIBS antibody binding reduction – U937 cells, HUTS-21 mAb, flow cytometry, validation set, VLA-4 allosteric modulator project, pilot screen (AID 2674;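 active = inhibition above 50%, about 3 SD of the validation set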;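 also: antibody binding induced by the VLA-4 ligand LDV present at three times its Kd; 0% = LDV ligand with antibody and no compound and 100% = antibody without LDV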); conditions: HUTS-21 LIBS mAb binding, at 6.7 µM, stronger effect = higher value, binding induced by LDV ligand
Sequence of Integrin beta-1 (Homo sapiens) + Integrin alpha-4 (Homo sapiens) (P05556 whole entry, looked up): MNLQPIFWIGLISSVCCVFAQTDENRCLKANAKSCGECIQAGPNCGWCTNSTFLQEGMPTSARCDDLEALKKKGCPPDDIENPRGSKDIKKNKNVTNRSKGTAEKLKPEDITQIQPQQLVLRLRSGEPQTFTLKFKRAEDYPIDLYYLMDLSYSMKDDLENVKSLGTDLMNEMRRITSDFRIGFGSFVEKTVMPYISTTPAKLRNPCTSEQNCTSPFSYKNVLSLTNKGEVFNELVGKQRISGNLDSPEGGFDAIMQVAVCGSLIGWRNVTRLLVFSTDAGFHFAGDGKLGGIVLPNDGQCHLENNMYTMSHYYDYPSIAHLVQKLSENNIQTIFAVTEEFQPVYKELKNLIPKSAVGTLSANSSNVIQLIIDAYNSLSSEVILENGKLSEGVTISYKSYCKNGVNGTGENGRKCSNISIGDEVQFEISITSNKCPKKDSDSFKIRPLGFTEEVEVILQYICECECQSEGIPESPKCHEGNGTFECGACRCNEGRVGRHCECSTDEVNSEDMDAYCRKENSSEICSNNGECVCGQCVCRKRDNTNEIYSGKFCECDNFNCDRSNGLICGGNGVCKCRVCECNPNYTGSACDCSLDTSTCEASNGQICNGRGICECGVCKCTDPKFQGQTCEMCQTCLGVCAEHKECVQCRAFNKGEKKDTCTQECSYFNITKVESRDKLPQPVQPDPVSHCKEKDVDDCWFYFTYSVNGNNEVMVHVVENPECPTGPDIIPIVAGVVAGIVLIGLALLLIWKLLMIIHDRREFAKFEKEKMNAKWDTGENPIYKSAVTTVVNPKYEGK
Sequence of Integrin beta-1 (Homo sapiens) + Integrin alpha-4 (Homo sapiens) (P13612 whole entry, looked up): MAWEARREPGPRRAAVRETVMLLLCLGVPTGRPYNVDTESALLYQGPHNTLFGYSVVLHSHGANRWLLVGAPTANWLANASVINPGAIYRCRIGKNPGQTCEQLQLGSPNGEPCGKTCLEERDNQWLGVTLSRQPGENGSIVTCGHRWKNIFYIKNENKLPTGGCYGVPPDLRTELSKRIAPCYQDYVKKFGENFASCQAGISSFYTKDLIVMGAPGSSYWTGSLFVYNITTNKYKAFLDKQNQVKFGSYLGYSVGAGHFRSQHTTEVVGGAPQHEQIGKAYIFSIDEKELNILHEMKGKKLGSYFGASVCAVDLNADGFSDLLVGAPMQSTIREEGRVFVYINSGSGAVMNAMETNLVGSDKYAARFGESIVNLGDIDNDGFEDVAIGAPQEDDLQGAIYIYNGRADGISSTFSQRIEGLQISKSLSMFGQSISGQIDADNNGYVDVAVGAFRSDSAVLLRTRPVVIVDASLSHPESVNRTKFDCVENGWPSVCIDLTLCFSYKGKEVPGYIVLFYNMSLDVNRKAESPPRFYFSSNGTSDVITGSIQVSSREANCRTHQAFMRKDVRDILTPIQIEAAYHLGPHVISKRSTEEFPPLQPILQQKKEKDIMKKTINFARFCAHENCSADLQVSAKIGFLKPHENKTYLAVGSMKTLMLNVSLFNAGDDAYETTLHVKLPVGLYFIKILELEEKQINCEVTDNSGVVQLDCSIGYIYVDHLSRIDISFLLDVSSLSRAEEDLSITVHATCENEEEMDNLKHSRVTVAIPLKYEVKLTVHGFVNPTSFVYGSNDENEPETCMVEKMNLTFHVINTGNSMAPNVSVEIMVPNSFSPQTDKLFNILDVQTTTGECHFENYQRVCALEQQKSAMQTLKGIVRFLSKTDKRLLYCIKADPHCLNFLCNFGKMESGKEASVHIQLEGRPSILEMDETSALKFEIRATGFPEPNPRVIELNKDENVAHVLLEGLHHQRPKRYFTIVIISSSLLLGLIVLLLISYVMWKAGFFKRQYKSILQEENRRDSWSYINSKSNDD

Sequence of Beta-adrenergic receptor kinase 1 (Homo sapiens) (P25098 whole entry, looked up): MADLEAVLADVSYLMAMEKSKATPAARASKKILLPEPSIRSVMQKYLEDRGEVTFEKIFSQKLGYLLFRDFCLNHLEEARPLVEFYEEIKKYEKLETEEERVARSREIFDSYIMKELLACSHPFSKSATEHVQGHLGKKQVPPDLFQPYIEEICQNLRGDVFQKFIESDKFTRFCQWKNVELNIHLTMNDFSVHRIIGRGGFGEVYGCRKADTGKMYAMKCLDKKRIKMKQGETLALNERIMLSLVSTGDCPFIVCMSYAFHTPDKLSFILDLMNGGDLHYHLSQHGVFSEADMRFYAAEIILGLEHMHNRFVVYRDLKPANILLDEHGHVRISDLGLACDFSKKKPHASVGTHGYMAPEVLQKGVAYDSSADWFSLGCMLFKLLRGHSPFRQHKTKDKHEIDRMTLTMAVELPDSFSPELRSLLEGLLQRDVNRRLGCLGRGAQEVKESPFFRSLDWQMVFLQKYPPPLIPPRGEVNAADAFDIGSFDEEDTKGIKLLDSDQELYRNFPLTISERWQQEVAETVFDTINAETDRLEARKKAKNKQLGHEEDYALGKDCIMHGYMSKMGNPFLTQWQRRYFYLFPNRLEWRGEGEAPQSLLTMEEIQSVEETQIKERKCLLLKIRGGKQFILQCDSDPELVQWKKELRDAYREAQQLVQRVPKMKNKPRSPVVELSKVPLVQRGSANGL
Sequence of ATP-binding cassette sub-family B member 6 (Homo sapiens) (Q9NP58 whole entry, looked up): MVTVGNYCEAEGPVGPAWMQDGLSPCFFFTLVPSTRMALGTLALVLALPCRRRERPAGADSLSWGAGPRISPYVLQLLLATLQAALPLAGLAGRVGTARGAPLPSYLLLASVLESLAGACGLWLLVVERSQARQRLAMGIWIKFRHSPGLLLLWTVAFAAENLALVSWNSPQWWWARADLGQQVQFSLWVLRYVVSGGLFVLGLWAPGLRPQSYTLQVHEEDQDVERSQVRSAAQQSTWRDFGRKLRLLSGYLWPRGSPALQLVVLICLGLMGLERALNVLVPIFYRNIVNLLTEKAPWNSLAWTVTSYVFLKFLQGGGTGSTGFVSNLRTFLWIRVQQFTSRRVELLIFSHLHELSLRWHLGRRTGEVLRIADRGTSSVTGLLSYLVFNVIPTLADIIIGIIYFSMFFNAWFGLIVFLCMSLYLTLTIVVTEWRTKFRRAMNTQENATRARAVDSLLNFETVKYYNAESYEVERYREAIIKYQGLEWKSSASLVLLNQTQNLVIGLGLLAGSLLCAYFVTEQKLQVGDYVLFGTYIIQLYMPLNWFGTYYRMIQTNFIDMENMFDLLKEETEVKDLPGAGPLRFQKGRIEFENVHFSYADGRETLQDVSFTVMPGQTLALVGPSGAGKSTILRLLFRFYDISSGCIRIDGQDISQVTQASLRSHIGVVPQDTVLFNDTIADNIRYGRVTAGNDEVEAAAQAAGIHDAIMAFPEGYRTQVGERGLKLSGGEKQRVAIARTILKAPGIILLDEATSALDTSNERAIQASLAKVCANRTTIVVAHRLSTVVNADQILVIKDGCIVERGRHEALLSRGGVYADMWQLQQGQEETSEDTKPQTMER
Sequence of AP-2 complex subunit beta (Homo sapiens) (P63010 whole entry, looked up, the tested form may be a part, one chain of several): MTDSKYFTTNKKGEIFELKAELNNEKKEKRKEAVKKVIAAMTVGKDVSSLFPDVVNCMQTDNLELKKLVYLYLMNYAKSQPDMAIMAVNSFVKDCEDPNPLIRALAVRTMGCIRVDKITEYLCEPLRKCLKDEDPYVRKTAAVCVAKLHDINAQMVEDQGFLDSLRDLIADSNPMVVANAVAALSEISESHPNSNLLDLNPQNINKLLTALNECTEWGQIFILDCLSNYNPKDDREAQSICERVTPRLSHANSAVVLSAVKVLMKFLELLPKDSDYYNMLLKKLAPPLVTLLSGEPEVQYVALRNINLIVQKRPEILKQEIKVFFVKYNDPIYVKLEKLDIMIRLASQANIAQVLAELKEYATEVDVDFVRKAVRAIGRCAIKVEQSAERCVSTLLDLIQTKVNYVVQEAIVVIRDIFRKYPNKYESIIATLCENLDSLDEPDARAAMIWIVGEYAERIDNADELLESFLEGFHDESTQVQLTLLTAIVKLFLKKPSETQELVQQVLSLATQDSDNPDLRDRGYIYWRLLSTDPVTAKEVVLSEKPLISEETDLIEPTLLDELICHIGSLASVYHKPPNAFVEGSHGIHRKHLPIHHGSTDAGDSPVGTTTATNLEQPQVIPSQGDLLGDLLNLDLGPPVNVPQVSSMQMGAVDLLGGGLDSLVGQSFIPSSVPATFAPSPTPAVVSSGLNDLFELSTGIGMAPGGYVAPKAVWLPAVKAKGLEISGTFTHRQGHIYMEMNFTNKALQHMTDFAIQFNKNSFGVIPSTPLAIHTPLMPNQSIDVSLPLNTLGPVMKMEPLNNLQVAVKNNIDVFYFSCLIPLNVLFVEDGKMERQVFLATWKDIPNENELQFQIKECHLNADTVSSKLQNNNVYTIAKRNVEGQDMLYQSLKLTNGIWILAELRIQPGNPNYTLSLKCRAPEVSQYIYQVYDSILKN
Sequence of Beta-2 adrenergic receptor (Homo sapiens) (P07550 whole entry, looked up): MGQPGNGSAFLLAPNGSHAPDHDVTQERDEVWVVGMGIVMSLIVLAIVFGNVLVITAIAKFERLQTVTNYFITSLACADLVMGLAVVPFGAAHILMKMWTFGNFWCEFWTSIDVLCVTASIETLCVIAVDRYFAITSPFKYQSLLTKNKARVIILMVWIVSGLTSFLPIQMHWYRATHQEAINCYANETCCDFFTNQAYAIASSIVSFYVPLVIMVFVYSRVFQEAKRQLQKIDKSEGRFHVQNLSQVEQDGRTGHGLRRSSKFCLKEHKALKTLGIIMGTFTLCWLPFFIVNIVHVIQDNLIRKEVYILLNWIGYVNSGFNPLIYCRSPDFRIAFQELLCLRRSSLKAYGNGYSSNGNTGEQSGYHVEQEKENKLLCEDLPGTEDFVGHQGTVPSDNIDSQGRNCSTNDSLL

SMILES | percent of DMSO control GFP [1] | GFP response vs DMSO [2] | percent response of DMSO control [3] | GFP response vs DMSO [4] | GFP response, % of DMSO [5] | double positive events [6] | vesicle binding response [6] | superoxide response (% of plate) [7] | aptamer binding inhibition [8] | response [9] | inhibition [10] | response [11] | binding (% of control) [12] | efflux inhibition (fraction of control) [13] | inhibition [14] | differentiation response [15] | inhibition [16]
CC(C)c1cc(=O)oc2c3c4c(cc12)CCCN4CCC3 | 104% (inactive) | 99.6% (inactive) | 99.6% (inactive) | 78.6% (inactive) | 90.6% (inactive) | 59.3% | 145% (inactive) | 97.7% (inactive) | 9% (inactive) | 46% (active) | -43.1% (inactive) | 21.6% (active) | 98.7% (inactive) | 0.3 (inactive) | 2% (inactive) | -21.6% (inactive) | 
O=C(/C=C/c1ccc(F)cc1)NC(=S)N1CCCCC1c1cccnc1 (stereo not drawn) | 103% (inactive) | 106% (inactive) | 112% (inactive) | 117% (inactive) | 112% (inactive) | 56.7% | 165% (inactive) | 92.2% (inactive) | 82% (active) | -15.6% (inactive) | 1.74% (inactive) | 5.24% (inactive) | 104% (inactive) | -0.13 (inactive) | -5% (inactive) | -4.99% (inactive) | -3.67% (inactive)
CCOC(=O)Cn1c(C)cc(=O)c2ccccc21 | 97.6% (inactive) | 114% (inactive) | 91% (inactive) | 117% (inactive) | 103% (inactive) | 59.9% | 226% (inactive) | 103% (inactive) | 0% (inactive) | 8.73% (inactive) | 56.3% (active) | -4.51% (inactive) | 92.6% (inactive) | 0.3 (inactive) | 0% (inactive) | 114% (active) | 10.5% (inactive)
COc1cccc(CC(=O)NCC2COc3ccccc3O2)c1OC (stereo not drawn) | 103% (inactive) | 105% (inactive) | 101% (inactive) | 102% (inactive) | 106% (inactive) | 60.9% | 230% (inactive) | 92.8% (inactive) | 2% (inactive) | 3.04% (inactive) | -3.19% (inactive) | -3.58% (inactive) | 103% (inactive) | -0.1 (inactive) | 63% (active) | -6.03% (inactive) | 6.95% (inactive)
COc1ccc(C2=NOC(COc3ccc4c(C)cc(=O)oc4c3)C2)c(OC)c1 (stereo not drawn) | 99% (inactive) | 94.6% (inactive) | 96% (inactive) | 116% (inactive) | 91.3% (inactive) | 62.4% | 171% (inactive) | 99.1% (inactive) | 4% (inactive) | 12.7% (inactive) | 2.4% (inactive) | 1.1% (inactive) | 95.6% (inactive) | 0.04 (inactive) | 10% (inactive) | 3.45% (inactive) | -11.8% (inactive)
O=C1C(=O)c2ccccc2C(O)=C1c1ccccc1F | 111% (inactive) | 99.9% (inactive) | 71.2% (inactive) | 109% (inactive) | 85% (inactive) | 54.9% | 15.9% (active) | 175% (inactive) | 6% (inactive) | 4.63% (inactive) | 5.16% (inactive) | 0.28% (inactive) | 99% (inactive) | 0.46 (active) | 5% (inactive) | 14.1% (inactive) | -11.8% (inactive)
C#CCOc1ccc2c(C)cc(=O)oc2c1 | 105% (inactive) | 93% (inactive) | 107% (inactive) | 77.6% (inactive) | 98.9% (inactive) | 60.4% | 603% (inactive) | 98% (inactive) | 4% (inactive) | -1.57% (inactive) | -7.76% (inactive) | -0.49% (inactive) | 99.7% (inactive) | 0.36 (inactive) | 0% (inactive) | 16.9% (inactive) | 3.7% (inactive)
